The results in this text go back to PubChem BioAssay (NCI).

Compounds without any hit were thinned out: in the full panel of roughly 83,000, 20% have a hit.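 Note: values are percent growth. 100 is the growth of untreated cells, values between 100 and 0 indicate rising inhibition; between -100 and 0 indicates cell death.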 Unmarked numbers belong to inactive results. Activity calls are given as the source filed them. How the source made its calls: active means growth percent below 10; inactive means the rest.

Among the test systems are EKVX NSCLC; SN12C renal; UO-31 renal; TK-10 renal; ACHN renal; CAKI-1 renal; A498 renal; CCRF-CEM leukemia; MOLT-4 leukemia; SR leukemia; OVCAR-8 ovarian; OVCAR-5 ovarian; OVCAR-4 ovarian; SK-OV-3 ovarian; IGROV1 ovarian; OVCAR-3 ovarian; HS 578T breast; NCI/ADR-RES ovarian; RPMI-8226 leukemia.
Holding throughout (assay): NCI-60 one-dose screen, 48 h (100 = growth as untreated, 0 = no growth, -100 = all killed)
Common to all, as to details: 10 µM unless noted

Take `COc1ccc(C2C(C#N)=C(N)Oc3c2sc2c(C)cccc32)cc1` (configuration not stated): the growth was 42.3% in the experiment with EKVX NSCLC; 23.9% in the experiment with SN12C renal; 33.9% in the experiment with UO-31 renal; 63.8% in the experiment on TK-10 renal; 28.3% with ACHN renal; 3.44% (active) in the experiment on CAKI-1 renal. Also, the growth was -5.44% (active) with A498 renal; 8% (active) with CCRF-CEM leukemia; 12.9% with MOLT-4 leukemia; 15.4% in the experiment with SR leukemia; 22.6% in the experiment on OVCAR-8 ovarian; 23.5% in the experiment on OVCAR-5 ovarian. Further, the growth in the experiment with OVCAR-4 ovarian was 50.1%; with SK-OV-3 ovarian it was 67.4%; in the experiment with IGROV1 ovarian, 23.3%; in the experiment with OVCAR-3 ovarian, 4.88% (active); in the experiment on HS 578T breast, 18.6%; with NCI/ADR-RES ovarian, 4.33% (active).
As for `CCc1ccc(Oc2c(-c3ccc(OCc4ccc(Cl)cc4)cc3O)n[nH]c2C(F)(F)F)cc1`, the growth with EKVX NSCLC is 15.7%; in the experiment with SN12C renal it was 15.3%; with UO-31 renal, -10.4% (active); in the experiment with TK-10 renal it was 16.1%; with ACHN renal, 5.7% (active); with CAKI-1 renal it was 29.6%. Further, the growth with A498 renal was 11.2%; in the experiment with CCRF-CEM leukemia it was 11.7%; in the experiment with MOLT-4 leukemia, -3.23% (active); with RPMI-8226 leukemia, 1.99% (active); in the experiment with OVCAR-5 ovarian, 85.9%; in the experiment with OVCAR-4 ovarian it was 16.5%. Further, the growth with SK-OV-3 ovarian was 27%; with IGROV1 ovarian it was 22%; in the experiment on OVCAR-3 ovarian, 0.589% (active); in the experiment with HS 578T breast, 27.9%; in the experiment with NCI/ADR-RES ovarian, 16.5%.
Turning to `O=C(/C=C/c1sc(Cl)nc1Cl)c1ccc(Br)cc1`, the growth in the experiment on SN12C renal is 41.7%; in the experiment on UO-31 renal it was 80.2%; in the experiment on TK-10 renal, 92.3%; in the experiment with ACHN renal, 75.6%; with CAKI-1 renal it was 87.1%; in the experiment with A498 renal it was 92.2%. For the same molecule, the growth with CCRF-CEM leukemia was 29.9%; with MOLT-4 leukemia, 29.9%; in the experiment with RPMI-8226 leukemia, 30.9%; in the experiment with OVCAR-8 ovarian, 90%; in the experiment with OVCAR-5 ovarian it was 95.3%; with OVCAR-4 ovarian, 108%. The growth was 105% with SK-OV-3 ovarian; 68.5% in the experiment with IGROV1 ovarian; 40% with OVCAR-3 ovarian; 93.5% in the experiment on HS 578T breast; 104% in the experiment with NCI/ADR-RES ovarian.
In the case of `Cc1nc2nc(SCC(=O)O)[nH]c2c(=O)[nH]1`, the growth in the experiment on EKVX NSCLC was 108%; with SN12C renal, 100%; with UO-31 renal it was 92.2%; in the experiment on TK-10 renal, 101%; in the experiment with ACHN renal it was 110%; with CAKI-1 renal, 99.2%. The growth in the experiment on A498 renal was 81.5%; with CCRF-CEM leukemia, 97.2%; with MOLT-4 leukemia, 103%; with SR leukemia, 115%; in the experiment with RPMI-8226 leukemia, 96.9%; with OVCAR-5 ovarian, 104%. Moreover, the growth with OVCAR-4 ovarian is 131%; with SK-OV-3 ovarian, 103%; with IGROV1 ovarian it was 101%; with OVCAR-3 ovarian, 115%; in the experiment on HS 578T breast, 99%; in the experiment on NCI/ADR-RES ovarian, 105%.
Regarding `CCOC(=O)NCCc1ccccc1`, the growth is 111% in the experiment with EKVX NSCLC; 99.2% with SN12C renal; 76.3% in the experiment with UO-31 renal; 112% in the experiment on TK-10 renal; 110% with ACHN renal; 86% in the experiment with CAKI-1 renal. Moreover, the growth is 110% with A498 renal; 116% in the experiment with CCRF-CEM leukemia; 90.1% in the experiment on MOLT-4 leukemia; 74% in the experiment on SR leukemia; 108% in the experiment on OVCAR-8 ovarian; 112% in the experiment on OVCAR-5 ovarian. In addition, the growth in the experiment on OVCAR-4 ovarian was 121%; with SK-OV-3 ovarian, 106%; with IGROV1 ovarian, 85.3%; with HS 578T breast, 105%.
Regarding `C/C(=N/NC(N)=S)c1sc(Nc2cccc(Cl)c2)nc1C`, the growth is 74.1% in the experiment on EKVX NSCLC; 76.1% in the experiment on SN12C renal; 35.7% in the experiment with UO-31 renal; 86.7% with TK-10 renal; 80.5% in the experiment on ACHN renal; 63.8% in the experiment on CAKI-1 renal. Moreover, the growth is 81.4% in the experiment with A498 renal; 82.4% in the experiment with CCRF-CEM leukemia; 50% with MOLT-4 leukemia; 90.1% with SR leukemia; 97.5% in the experiment on OVCAR-8 ovarian; 86.8% in the experiment with OVCAR-5 ovarian. The growth in the experiment with OVCAR-4 ovarian is 63.6%; in the experiment with SK-OV-3 ovarian it was 116%; in the experiment with IGROV1 ovarian, 86%; in the experiment with OVCAR-3 ovarian, 76.8%; in the experiment on HS 578T breast, 88.2%; in the experiment with NCI/ADR-RES ovarian it was 86.7%.
In the case of `Clc1ccc(C(/C=C/c2sc(Cl)nc2Cl)=N/Nc2cc(Cl)cc(Cl)c2)cc1`, the growth with EKVX NSCLC is 103%; with SN12C renal it was 100%; with UO-31 renal it was 83%; in the experiment with TK-10 renal, 119%; in the experiment with ACHN renal, 102%; with CAKI-1 renal it was 98.2%. In addition, the growth was 94.5% with CCRF-CEM leukemia; 96.6% in the experiment on MOLT-4 leukemia; 98.1% in the experiment on RPMI-8226 leukemia; 104% with OVCAR-8 ovarian; 104% in the experiment with OVCAR-5 ovarian; 100% in the experiment on OVCAR-4 ovarian. Moreover, the growth in the experiment with SK-OV-3 ovarian was 98.9%; in the experiment on IGROV1 ovarian, 89.7%; in the experiment with OVCAR-3 ovarian, 103%; with HS 578T breast it was 98.3%; in the experiment on NCI/ADR-RES ovarian, 104%.
Turning to `Cc1ccc(C(=O)NN2C(=O)CSC2c2ccc(Cl)cc2)cn1` (configuration not stated), the growth with EKVX NSCLC is 110%; in the experiment with SN12C renal it was 91.4%; in the experiment on UO-31 renal, 21.8%; in the experiment with TK-10 renal, 128%; with ACHN renal it was 96.5%; with CAKI-1 renal, 80.7%. The growth with A498 renal was 164%; in the experiment on CCRF-CEM leukemia, 117%; with MOLT-4 leukemia, 82.2%; in the experiment on SR leukemia it was 80.8%; with RPMI-8226 leukemia, 113%; in the experiment with OVCAR-5 ovarian it was 92.3%. The growth in the experiment with OVCAR-4 ovarian is 101%; with SK-OV-3 ovarian, 97.1%; in the experiment with IGROV1 ovarian, 54.8%; in the experiment on OVCAR-3 ovarian it was 111%; in the experiment with HS 578T breast, 130%; with NCI/ADR-RES ovarian, 93.2%.
`CCC(=O)Nc1ccc(-c2nc(-c3cccc(OC)c3)c(-c3ccnc(Br)c3)[nH]2)cc1`: the growth with EKVX NSCLC was 64.6%; in the experiment with SN12C renal it was 68.3%; with UO-31 renal, 53.9%; in the experiment on TK-10 renal, 90.4%; in the experiment with ACHN renal, 60.3%; in the experiment with CAKI-1 renal, 57.1%. Also, the growth in the experiment with A498 renal is 50.5%; in the experiment with CCRF-CEM leukemia, 37.1%; in the experiment on MOLT-4 leukemia it was 44.6%; with SR leukemia, 25.3%; in the experiment on OVCAR-8 ovarian, 58.2%; with OVCAR-5 ovarian, 87%. Also, the growth in the experiment on OVCAR-4 ovarian was 46.8%; with SK-OV-3 ovarian, 101%; in the experiment with IGROV1 ovarian it was 81%; with OVCAR-3 ovarian, 65.4%; in the experiment with HS 578T breast it was 39.2%; in the experiment on NCI/ADR-RES ovarian it was 67.9%.
